# An excerpt weighted towards active compounds, which were near 9% of everything screened.
# HPGD block: HPGD (human) dehydrogenase inhibition; P15428; AID 894; Potency, µM, for inactives: at the highest dose activity change, negative = inhibition, hits mostly inhibitors; 150,000 compounds, 4.3% hits; purified HPGD, NADH fluorescence kinetic, PGE2 substrate
# Target sequence (P15428 whole entry, looked up): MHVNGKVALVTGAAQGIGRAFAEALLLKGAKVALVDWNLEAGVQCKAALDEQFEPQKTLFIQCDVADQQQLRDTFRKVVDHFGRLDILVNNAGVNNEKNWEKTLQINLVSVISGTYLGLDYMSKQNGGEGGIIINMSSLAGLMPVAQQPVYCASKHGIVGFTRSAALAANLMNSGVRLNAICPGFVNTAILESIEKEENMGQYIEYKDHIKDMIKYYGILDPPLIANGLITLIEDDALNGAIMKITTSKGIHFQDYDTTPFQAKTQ
#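 20 nM HPGD preincubated 15 min at room temperature with compound in 50 mM Tris-HCl pH 8, 0.01% Tween 20. Started with 1 mM NAD+ and 30 uM prostaglandin E2; NADH fluorescence (360/450 nm) read 5 times over 30-s intervals, last minus first.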
# LMNA splice mod: modulators of lamin A splicing; HeLa LMNA splicing GFP/RFP minigene ratio, 48 h; Potency, µM (doses to about 46.1 µM), without a hit: top-dose ratio change, negative = inhibition, usual class: inhibitors; 200,000 compounds, 0.01% hits; AID 1487; active = well fitted inhibition curve with a large enough effect in the signal ratio, with a control signal flat, not every such curve was filed as active; inconclusive = small, poorly fitted or top-dose-only effect, or effect the other way, or a change in a side signal; the % refers to the signal ratio
#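 S3 HeLa cells stably expressing lamin A-EGFP splicing minigene plus DsRed2, 600 cells/well, 48 h compound exposure at 37C. Laser-scanning cytometry; analysed as GFP (500-530 nm)/RFP (575-640 nm) total intensity ratio; 0.5% DMSO vehicle.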
# KinaseGlo FLuc: blocks Kinase-Glo luciferase, a counter-screen artifact; Q27757; Kinase-Glo luciferase, ATP luminescence, 8 min; Potency, µM (top dose mostly 38.3 µM), without a hit: at the highest dose activity change, negative = inhibition, most hits filed as inhibitors; 200,000 compounds, 0.28% hits; AID 1379; active = well fitted curve in the direction sought with a large enough effect; inconclusive = small, poorly fitted or top-dose-only effect, or another doubt; inactive = no such curve, though single readings can be large; an effect the other way counts as inactive or inconclusive; also: nearly all actives have a fitted effect of over 60% in size
#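 Compound is pinned into ATP-containing buffer (10 uM ATP, imidazole pH 7.2, 7 mM MgCl2). Kinase-Glo luciferase reagent is then added. Light output is recorded following an 8-min room-temperature incubation.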
# IMPase Li cell: IMPase inhibition in cells with lithium potentiation. CHO-M1 cells, IP1 TR-FRET (IP-One), carbachol + lithium. Potency, µM (titrated, usually from 59.4 µM), for the others: at the top dose activity, negative = IMPase inhibition, usual class: inhibitors. 210,000 compounds, 0.35% hits. AID 1457; active = well fitted curve in the direction sought with a large enough effect; inconclusive = small, poorly fitted or top-dose-only effect, or another doubt; inactive = no such curve, though single readings can be large; an effect the other way counts as inactive or inconclusive;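 also: IP1 builds up when IMPase is blocked and the TR-FRET signal falls; plate controls were basal vehicle for no effect and high inhibitor control for full effect; nearly all actives have a fitted effect of over 50% in size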
#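 CHO cells stably expressing M1 receptor (2000/well) were cultured 16–30 h, then exposed to compounds with a small lithium addition for 30 min at 37C. IP1 was measured by TR-FRET competition; AC50 from Hill fits.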
# ALDH1A1 inh: inhibitors of human aldehyde dehydrogenase 1A1. P00352. Purified ALDH1A1, NADH fluorescence, propionaldehyde substrate. Potency, µM (doses to about 75.3 µM), without a hit: at the highest dose activity, negative = inhibition, most hits filed as inhibitors. 220,000 compounds, 7.3% hits. AID 1030;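 also: plate controls were no enzyme wells and a reference inhibitor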
# * hit, by the source's call; u = inconclusive; x = no result given; [ ] = dose if it differs, or a comment. Unless noted, calls follow the shape of the dose curve; as a rule, active = well fitted inhibition curve with a large enough effect (not every such curve was filed as active); inconclusive = small, poorly fitted or top-dose-only effect, or another doubt; inactive = no such curve, though single readings can be large or run the other way. Unless noted, % is scaled to controls: 0 for no effect and ±100 for the full control effect; potency is read from the fitted curve at half-maximal effect.
SMILES,HPGD block,LMNA splice mod,KinaseGlo FLuc,IMPase Li cell,ALDH1A1 inh
CCOC(=O)c1nnn(-c2nonc2N)c1COc1ccccc1,-7%,11%,0%,21%[38.3 µM],u
COc1cc2c(cc1NC(=O)CSc1nnc(Cc3cccs3)n1Cc1ccco1)oc1ccccc12,-30%,-3%,0%,35%[38.3 µM],5µM*
COC(=O)CCCC(=O)N1CCCC(C(=O)c2ccc(OC)cc2C)C1 (centres undefined),x,x,1%,13%,2.5µM*
COc1ccc(Cl)cc1NC(=O)c1cc(-c2ccccc2O)n[nH]1,1.4µM*,u,-1%,14%,-13%
Cc1cccc(NC(=O)CSc2nnc(-c3ccco3)c(-c3ccco3)n2)c1,x,24%[46 µM],-1%,9%,7.9µM*
COc1ccc(Oc2ncc3nc(-c4ccc(F)cc4)c(=O)n(CCC#N)c3n2)cc1,x,-6%,x,1%,-3%
CCOCC(=O)Nc1c(C(=O)Nc2ccc3c(c2)OCCO3)oc2ccccc12,x,x,-4%,5%,u
CC(NC(=O)Nc1ccc(Br)cc1)C(C)(C)C (centres undefined),x,u,3%,10%,-8%
CCOC(=O)c1c(NC(=O)CSc2nncn2C)sc(C)c1C,-14%,10%,5%,-15%[38.3 µM],-4%
Cc1cc(O)c(/C=N/Nc2ccc(Cl)cc2)c(=O)o1,-14%,21%,-5%,39%[38.3 µM],4%
Cc1ccc(S(=O)(=O)N2c3ccccc3NC(=O)C2CC(=O)Nc2ccccc2)cc1 (centres undefined),-8%,-2%,-1%,5%[38.3 µM],20µM*
COc1ccc(C2C=C(c3ccc(F)cc3)NC(=S)N2)cc1OC (centres undefined),x,u,3%,11%,u
Cc1ccc(S(=O)(=O)Cn2nnnc2C(C(C)C)N2CCc3ccccc3C2)cc1 (centres undefined),-29%,10%,0%,3%[38.3 µM],10µM*
Cc1nn(CCC(N)=S)c2nc(-c3cccs3)cc(C(F)(F)F)c12,28µM*,-7%,2%,-4%,13µM*
CNC(=O)c1cc2ncc(C(F)(F)F)cc2s1,x,x,-4%,-3%,-3%
O=C(CC1C(=O)NC2CCCCC2N1C(=O)c1ccc(F)cc1)Nc1ccccc1 (centres undefined),3%,-10%,-5%,16%[38.3 µM],13%
S=c1[nH]nc(-c2ccc(Br)o2)n1Cc1ccccc1,28µM*,u,0%,24%[38.3 µM],1.4µM*
CC1CCCC(C)N1C(=O)CSc1nnnn1-c1cccc2c1CCCC2 (centres undefined),-16%,3%,0%,4%[38.3 µM],28µM*
O=C(CSc1nnc(CNc2ccccc2)o1)N1CCc2ccccc21,-9%,6%,-2%,-10%[38.3 µM],16µM*
O=C(CSc1ncccn1)Nc1ccc(S(=O)(=O)N2CCCCC2)cc1,-7%,-3%,-3%,-26%[38.3 µM],3%
CCc1cc2cc3c(cc2nc1SCC(=O)Nc1nccs1)OCO3,-10%,16%,1%,13µM*,3%
COc1ccc(-c2ccc(CNCCCSc3nnnn3C)o2)cc1Cl,x,-16%[46 µM],x,x,x
Cc1ccc(NC(=S)NNC(=S)Nc2ccc(C)cc2C)cc1,x,x,0%,17%,0.45µM*
Cc1nc2cc(NC(=O)COc3ccc(C#N)cc3)ccc2n1-c1ccccc1,-14%,u,-2%,19%[38.3 µM],11µM*
Cc1nc(N2CCN(C(=O)COc3ccccc3)CC2)c2c(C)c(C)sc2n1,u,u,-1%,31%[38.3 µM],11µM*
SMILES,HPGD block,LMNA splice mod,KinaseGlo FLuc,IMPase Li cell,ALDH1A1 inh
CC(=O)Nc1cccc(-c2nnc(SCC(=O)N3CCCCC3)n2C)c1,-22%,-20%,8%,0%,-13%
Cc1cc(C)c(C)c(S(=O)(=O)N2CCN(C(=O)c3cc(=O)[nH]c4ccccc34)CC2)c1C,-7%,u,0%,1%[38.3 µM],14µM*
Cn1c(N)c(C(=O)COC(=O)C2CCCN2C(=O)c2cccs2)c(=O)n(C)c1=O (centres undefined),x,x,-2%,1%,-4%
C/C(=N\NC(=O)C(N)=O)c1cccc([N+](=O)[O-])c1,x,x,0%,-5%,1%
CCCSc1nnc2n(N)c(=O)c3ccccc3n12,-2%,4%,3%,-1%[38.3 µM],-12%
CN(CCO)CCOCCOc1cccc2ccccc12,x,7%[46 µM],3%,-3%,14µM*
CC1CCCCN1S(=O)(=O)c1coc(C(N)=O)c1 (centres undefined),-9%,-1%,6%,6%[38.3 µM],-33%
CCOC(=O)C(=O)N1CCN(c2cc3c(cc2[N+](=O)[O-])n(C)c(=O)n3C)CC1,x,u,0%,17%,2%
Cn1c(N)c(C(=O)COC(=O)c2ccc(Cl)c(S(=O)(=O)N3CCCCC3)c2)c(=O)n(C)c1=O,16µM*,-9%,0%,5%,9%
COCCCn1c(=S)[nH]c2c(sc3ccccc32)c1=O,x,u,3%,10µM*,u
Cc1cc(C(=O)NCC(=O)OCC(=O)Nc2ccc(OC(F)F)cc2)ccc1[N+](=O)[O-],-27%,10%,1%,10%,3.2µM*
Clc1ccc(-c2csc(Nc3ccccc3)[n+]2Cc2ccco2)c(Cl)c1,x,u,-2%,11%,18µM*
CCn1c(=O)c([N+](=O)[O-])c(NCC(O)c2ccccc2)c2ccccc21 (centres undefined),16µM*,u,2%,0%,u
COc1ccc(-c2noc(CSc3nnc(Cc4ccccc4)n3-c3cccc(C)c3)n2)cc1OC,-14%,-4%,1%,52%[38.3 µM],13µM*
COc1cccc(-n2nnc3c(=O)n(CC(=O)N4CCCCC4)cnc32)c1,u,3%,2%,12%[38.3 µM],-3%
CCCn1c(SCC(=O)Nc2cc(S(=O)(=O)N(C)C)ccc2OC)n[nH]c1=O,x,-11%[46 µM],3%,-7%,-5%
CCCCc1ccc(NC(=S)NCCc2ccc(S(N)(=O)=O)cc2)cc1,x,u,-1%,13%,1%
Cc1cc(=O)[nH]c(-n2[nH]c(C)cc2=O)n1,-11%,8%,-4%,-6%[38.3 µM],1%
CCN(CC)S(=O)(=O)c1ccc(N2CCCCC2)c(NC(=O)/C(C#N)=C/c2ccc(OC)cc2)c1,-18%,2%,2%,2%,u
CC1CC(C)CN(C(=O)c2ccc(NC(=O)c3ccc(=O)[nH]c3)cc2)C1 (centres undefined),7.9µM*,2%,0%,-3%,-6%
C/C=C/CSc1nc2c(c(=O)[nH]c(=O)n2C)n1Cc1ccc(C)cc1,18µM*,2%,2%,29%[38.3 µM],10µM*
CNc1nc(-c2ccc(OC)cc2)c(-c2ccc(OC)cc2)s1,x,-10%[46 µM],4%,19%,u
CCOC(=O)/C(C#N)=C\C1=C(N2CCCC2)CC(C)(C)OC1,-21%,-4%,-2%,10%,14µM*

# Source: PubChem
